Results filed as inconclusive are left out. Calls of active or inactive are those of the source. Unless noted, calls follow the shape of the dose curve; as a rule, active = well fitted curve in the direction sought with a large enough effect in the repeat runs; inconclusive = weak or mixed curves; inactive = no such curve, though single readings can be large; an effect the other way counts as inactive or inconclusive.
Columns and labels:
[1] = molecular target: Luciferin 4-monooxygenase (Photinus pyralis) (UniProt P08659); test: qHTS assay to identify small molecule inhibitors of firefly luciferase (AID 1224835); also: nearly all actives have a fitted effect of over 25% in size; also: potency is read from the fitted curve at half-maximal effect
Outline: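 Biochemical qHTS: compounds run as interplate titrations against purified firefly enzyme, with D-luciferin and ATP each at its KM concentration. Light output recorded by CCD imaging.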

[2] = qHTS assay to identify small molecule agonists of the constitutive androstane receptor (CAR) signaling pathway - cell viability counter screen (AID 1224836); also: nearly all actives have a fitted effect of over 45% in size; also: potency is read from the fitted curve at half-maximal effect; as to viability change, negative = cytotoxic: series mostly up to about 92 µM
Outline: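 HepG2-CYP2B6-hCAR, 2500 cells/well, 4 h pre-incubation; cpd 15 conc + PK11195 0.75 uM final; 23 h, 37 C/5% CO2; CellTiter-Fluor, fluorescence.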

[3] = qHTS assay to identify small molecule antagonists of the constitutive androstane receptor (CAR) signaling pathway - cell viability counter screen (AID 1224837); also: nearly all actives have a fitted effect of over 45% in size; also: potency is read from the fitted curve at half-maximal effect; as to activity change, negative = cytotoxicity: series mostly up to about 92 µM
Outline: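 In quantitative HTS format, compounds at 15 concentrations were applied to HepG2 cells double-transfected with hCAR and CYP2B6-2.2kb under 50 nM CITCO stimulation; live-cell protease activity was read after 23 hr via CellTiter-Fluor.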

[4] = molecular target: Nuclear receptor subfamily 1 group I member 3 (Homo sapiens) (UniProt Q14994); test: qHTS assay to identify small molecule antagonists of the constitutive androstane receptor (CAR) signaling pathway (AID 1224838); also: nearly all actives have a fitted effect of over 40% in size; also: potency is read from the fitted curve at half-maximal effect
Outline: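 CITCO-stimulated (50 nM final) HepG2 cells stably transfected with hCAR and CYP2B6-2.2kb luciferase were exposed to compounds at 15 concentrations for 24 h at 37 C/5% CO2. A luciferase reagent was added and luminescence recorded after 30 min.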

[5] = molecular target: Nuclear receptor subfamily 1 group I member 3 (Homo sapiens) (UniProt Q14994); test: qHTS assay to identify small molecule agonists of the constitutive androstane receptor (CAR) signaling pathway (AID 1224839); also: nearly all actives have a fitted effect of over 15% in size; also: potency is read from the fitted curve at half-maximal effect;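 as to activation: HepG2 cells stably carrying human CAR and a CYP2B6 luciferase reporter; series mostly up to about 92 µM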
Outline: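 HepG2-CYP2B6-hCAR cells, 2500/well, 4 h pre-incubation; compounds 15 conc.; PK11195 0.75 uM final; 24 h, 37 C/5% CO2; ONE-Glo luciferase read.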

[6] = molecular target: Thyrotropin receptor (Homo sapiens) (UniProt P16473); test: qHTS assay to identify small molecule agonists of the thyroid stimulating hormone receptor (TSHR) signaling pathway (AID 1224843; calls by dose curve; also: nearly all actives have a fitted effect of over 45% in size)
Outline: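 HEK293/TSHR, 800 cells/well; cpd 30 min RT; add cAMP-d2 + anti-cAMP-cryptate, 1 h RT; fluorescence read on plate reader. 15-pt titration, n=3.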

[7] = qHTS assay to identify small molecule agonists of the hypoxia (HIF-1) signaling pathway - cell viability counter screen (AID 1224844; calls by dose curve; also: nearly all actives have a fitted effect of over 50% in size)
Outline: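 Same wells as the HIF-1 reporter screen; ME-180 cells carrying HRE-bla, 17 hr treatment at 37C; CellTiter-Glo luminescence read after 30 min at room temperature.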

[8] = qHTS assay to identify small molecule antagonists of the estrogen related receptor signaling pathway with the pleiotropic PPARgamma coactivator (PGC) from Tox21 10K library (AID 1224841; call rule not given here; also: series mostly up to about 92 µM; actives are mostly falling curves and most rising ones were filed inactive; nearly all actives have a fitted effect of over 50% in size)
Outline: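 In the PGC/ERR line, DMSO solutions of test chemicals are pin-delivered to 2,000 cells/well six hours after dispensing. Following eighteen hours' incubation, One-Glo reagent is added and luminescence recorded.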

[9] = qHTS assay to identify small molecule agonists of the estrogen related receptor signaling pathway with the pleiotropic PPARgamma coactivator (PGC) from Tox21 10K library (AID 1224842); also: nearly all actives have a fitted effect of over 15% in size
Outline: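 PGC/ERR reporter cell line, 2,000 cells per well, incubated 6 h at 37 C before 23 nL compound in DMSO was added. After 18 h at 37 C, One-Glo luminescence read following 30 min at room temperature.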

[10] = qHTS assay to identify small molecule antagonists of the estrogen related receptor signaling pathway with the pleiotropic PPARgamma coactivator (PGC) from Tox21 10K library - cell viability counter screen (AID 1224840; active = well fitted cell-killing curve with a large enough effect in the repeat runs, not every such curve was filed as active; also: nearly all actives have a fitted effect of over 40% in size; also: potency is read from the fitted curve at half-maximal effect)
Outline: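 Viability counter screen, PGC/ERR cells: 17.5 h compound exposure at 37 C, CellTiter-Fluor fluorescence endpoint.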
% is scaled to controls: 0 for no effect and ±100 for the full control effect.

Nuclear receptor subfamily 1 group I member 3 (Homo sapiens), sequence (Q14994 whole entry, looked up): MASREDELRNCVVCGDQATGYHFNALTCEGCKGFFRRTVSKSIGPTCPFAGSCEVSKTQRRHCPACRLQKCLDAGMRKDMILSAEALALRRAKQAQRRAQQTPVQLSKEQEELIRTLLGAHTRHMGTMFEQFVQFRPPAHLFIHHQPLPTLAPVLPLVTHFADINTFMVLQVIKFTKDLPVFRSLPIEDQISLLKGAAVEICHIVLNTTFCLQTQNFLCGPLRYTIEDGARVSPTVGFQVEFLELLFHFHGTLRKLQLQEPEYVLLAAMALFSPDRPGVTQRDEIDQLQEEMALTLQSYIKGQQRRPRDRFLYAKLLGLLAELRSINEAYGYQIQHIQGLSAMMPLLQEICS
Luciferin 4-monooxygenase (Photinus pyralis), sequence (P08659 whole entry, looked up): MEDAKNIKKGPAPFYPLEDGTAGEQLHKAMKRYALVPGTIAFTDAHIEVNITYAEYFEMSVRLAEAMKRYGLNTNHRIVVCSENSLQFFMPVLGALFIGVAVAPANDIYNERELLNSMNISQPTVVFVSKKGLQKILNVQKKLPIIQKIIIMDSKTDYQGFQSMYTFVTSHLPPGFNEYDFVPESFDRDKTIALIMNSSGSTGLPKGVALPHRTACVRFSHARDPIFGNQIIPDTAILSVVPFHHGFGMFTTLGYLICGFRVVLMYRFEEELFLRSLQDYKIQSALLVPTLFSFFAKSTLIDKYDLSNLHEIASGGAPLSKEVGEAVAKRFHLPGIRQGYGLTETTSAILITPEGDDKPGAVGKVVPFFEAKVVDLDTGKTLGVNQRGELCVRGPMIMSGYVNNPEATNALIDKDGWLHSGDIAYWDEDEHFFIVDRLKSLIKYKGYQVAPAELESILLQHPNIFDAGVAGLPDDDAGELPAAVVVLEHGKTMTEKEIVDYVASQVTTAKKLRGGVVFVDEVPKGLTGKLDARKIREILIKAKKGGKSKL
Thyrotropin receptor (Homo sapiens), sequence (P16473 whole entry, looked up): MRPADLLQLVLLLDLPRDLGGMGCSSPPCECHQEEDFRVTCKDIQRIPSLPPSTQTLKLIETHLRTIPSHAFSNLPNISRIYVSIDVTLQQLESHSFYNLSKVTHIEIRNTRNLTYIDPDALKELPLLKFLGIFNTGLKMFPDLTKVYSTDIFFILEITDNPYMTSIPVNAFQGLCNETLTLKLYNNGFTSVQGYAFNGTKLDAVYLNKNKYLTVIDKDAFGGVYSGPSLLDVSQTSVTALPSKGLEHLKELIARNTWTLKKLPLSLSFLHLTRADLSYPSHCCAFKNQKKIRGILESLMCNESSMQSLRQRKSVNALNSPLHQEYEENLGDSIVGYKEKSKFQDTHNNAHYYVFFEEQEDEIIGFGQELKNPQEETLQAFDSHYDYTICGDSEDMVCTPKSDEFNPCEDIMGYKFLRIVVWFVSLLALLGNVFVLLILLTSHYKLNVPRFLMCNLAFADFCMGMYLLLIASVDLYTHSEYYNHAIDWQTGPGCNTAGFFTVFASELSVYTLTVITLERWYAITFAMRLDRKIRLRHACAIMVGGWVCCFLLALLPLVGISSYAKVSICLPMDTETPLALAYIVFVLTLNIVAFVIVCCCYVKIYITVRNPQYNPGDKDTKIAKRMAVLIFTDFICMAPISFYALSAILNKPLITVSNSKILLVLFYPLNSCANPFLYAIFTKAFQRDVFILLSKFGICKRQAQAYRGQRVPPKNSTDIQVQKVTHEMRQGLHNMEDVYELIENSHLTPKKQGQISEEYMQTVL

O=C(O)/C=C/c1ccc(O)c(O)c1
inactive: Potency [1] | Potency [2] | Potency [3] | Potency [4] | Potency [5] | Potency [6] | Potency [7]

CC(=O)N[C@@H](Cc1ccc(O)cc1)C(=O)O
inactive: Potency [1] | Potency [2] | Potency [3] | Potency [4] | Potency [5] | Potency [8] | Potency [9] | Potency [6] | Potency [7]

CC(C)N(C)C
inactive: Potency [1] | Potency [2] | Potency [3] | Potency [4] | Potency [5] | Potency [6] | Potency [7]

CC[C@@H](CO)NCCN[C@@H](CC)CO
inactive: Potency [1] | Potency [2] | Potency [3] | Potency [4] | Potency [5] | Potency [8] | Potency [9] | Potency [6] | Potency [7]

CCOC(=O)Oc1ccc(CCNC(=O)[C@H](CCSC)NC(C)=O)cc1OC(=O)OCC
inactive: Potency [1] | Potency [2] | Potency [3] | Potency [4] | Potency [5] | Potency [6] | Potency [7]

COc1cc(S(=O)(=O)Nc2ccccc2)c(OC)cc1N
inactive: Potency [1] | Potency [2] | Potency [3] | Potency [4] | Potency [10] | Potency [6] | Potency [7]

CC(C)OC(=O)c1ccccc1C(=O)OC(C)C
inactive: Potency [1] | Potency [2] | Potency [3] | Potency [4] | Potency [10] | Potency [6] | Potency [7]

CCOC(=O)c1c(N)sc2c1CCN(Cc1ccccc1)C2
inactive: Potency [1] | Potency [2] | Potency [3] | Potency [4] | Potency [5] | Potency [6] | Potency [7]

COc1ccc(-c2cc(C(F)F)nn2-c2ccc(S(N)(=O)=O)cc2)cc1F
inactive: Potency [1] | Potency [2] | Potency [3] | Potency [4] | Potency [5] | Potency [8] | Potency [9] | Potency [7]

O=C1NC(=O)c2cccc3cccc1c23
inactive: Potency [1] | Potency [2] | Potency [3] | Potency [4] | Potency [5] | Potency [6] | Potency [7]

CO[C@@H]1[C@@H](OC)[C@H](C)[C@@](O)(CC(=O)O)O[C@H]1[C@H](C)[C@H]1O[C@@]2(CC[C@@](C)([C@H]3CC[C@@](C)([C@@H]4O[C@@H]([C@H]5O[C@](C)(O)[C@H](C)C[C@@H]5C)C[C@@H]4OC4C[C@H](OC)[C@@H](OC)[C@H](C)O4)O3)O2)C[C@H](O)[C@H]1C (stereo partly specified)
inactive: Potency [1]
active: Potency [2] 5.31 µM | Potency [3] 4.73 µM | Potency [4] 9.44 µM | Potency [10] 0.75 µM

Cc1ccc2c(c1)CCCN2
inactive: Potency [1] | Potency [2] | Potency [3] | Potency [4] | Potency [10] | Potency [6] | Potency [7]

CC(C)(C)C(O)/C=C/c1ccc2c(c1)OCO2 (stereo unspecified)
active: Potency [1] 24.5 µM
inactive: Potency [2] | Potency [3] | Potency [4] | Potency [10] | Potency [6] | Potency [7]

c1ccc2sc(SSc3nc4ccccc4s3)nc2c1
inactive: viability change, negative = cytotoxic [2] 1.07% [at 19 µM] | activity change, negative = cytotoxicity [3] 11.8% [at 19 µM] | activity, negative = inhibition [4] 80.4% [at 19 µM] | viability change, negative = cytotoxic [10] 10.2% [at 19 µM] | activation [6] -4.06% [at 19 µM] | activity change, negative = cytotoxicity [7] -3.54% [at 15.8 µM]
active: Potency [1] 10.7 µM

Nc1ccn([C@H]2CS[C@@H](CO)O2)c(=O)n1
inactive: Potency [1] | Potency [2] | Potency [3] | Potency [4] | Potency [5] | Potency [6] | Potency [7]

COC(=O)CC(C(C)=O)C(=O)OC (stereo unspecified)
inactive: Potency [1] | Potency [2] | Potency [3] | Potency [4] | Potency [5] | Potency [6] | Potency [7]

CC(O)Cn1cnc2c1c(=O)n(C)c(=O)n2C (stereo unspecified)
inactive: Potency [1] | Potency [2] | Potency [3] | Potency [4] | Potency [10] | Potency [8] | Potency [9] | Potency [7]

CS(=O)(=O)c1ccc([C@@H](C[C@H]2CCC(=O)C2)C(=O)Nc2cnccn2)cc1Cl
inactive: Potency [1] | Potency [2] | Potency [3] | Potency [4] | Potency [5] | Potency [6] | Potency [7]

[Cl][Nd]([Cl])[Cl]
inactive: Potency [2] | Potency [3] | Potency [4] | Potency [5] | Potency [8] | Potency [9] | Potency [6] | Potency [7]
active: Potency [1] 39.9 µM

COc1ccc(/C=C/C(=O)c2ccc(OC)cc2OC)cc1
active: Potency [1] 17.4 µM | Potency [5] 21.1 µM
inactive: Potency [2] | Potency [3] | Potency [4] | Potency [8] | Potency [9] | Potency [6] | Potency [7]

COC(OC)OC
inactive: Potency [1] | Potency [2] | Potency [3] | Potency [4] | Potency [5] | Potency [6]

CCN(CC)CCOC(=O)C(c1ccccc1)c1ccccc1
inactive: Potency [1] | Potency [2] | Potency [3] | Potency [4] | Potency [5] | Potency [6] | Potency [7]

O=C(O)CCS
inactive: Potency [1] | Potency [2] | Potency [3] | Potency [4] | Potency [10] | Potency [8] | Potency [9] | Potency [6] | Potency [7]

O=NN(CCCl)C(=O)NCCCl
inactive: Potency [1] | Potency [2] | Potency [3] | Potency [4] | Potency [10] | Potency [8] | Potency [9] | Potency [6] | Potency [7]

COc1cc(OC)c2ccc(=O)oc2c1
inactive: Potency [1] | Potency [2] | Potency [3] | Potency [4] | Potency [10] | Potency [6] | Potency [7]
